# The source made the active and inactive calls.
# Legend:
# [1] = binders of probe aFSTL3 on microarray, primary screen, stem cell growth factor project, biochemical, small-molecule microarray, fluorescence 635/667 (AID 1064); settings: higher = more signal;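 also: measures binding of the biotinylated anti-FSTL3 antibody to printed compounds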
# [2] = binders from COS7 lysate, DM2A8 probe, primary screen, torsin A project, cell lysate, small-molecule microarray, fluorescence 635/667 (AID 1065); settings: higher = more signal, COS7 lysate expressing mutant human TOR1A
# [3] = binders of probe aFGF2 on microarray, primary screen, stem cell growth factor project, biochemical, small-molecule microarray, fluorescence 635/667 (AID 1067); settings: higher = more signal;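 also: measures binding of biotinylated aFGF2 protein to printed compounds on slides; z-score merges feature fluorescence and signal-to-noise across triplicate slides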
# [4] = binders of probe aFGF10 on microarray, primary screen, stem cell growth factor project, biochemical, small-molecule microarray, fluorescence 635/667 (AID 1071); settings: higher = more signal;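 also: score merges 667 nm spot intensity and signal to noise from triplicate slides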
# [5] = molecular target: Neurogenic locus notch homolog protein 2 (Homo sapiens) (UniProt Q04721); assay: Notch2 binders on small-molecule microarrays, primary screen, biochemical, small-molecule microarray, 635 nm fluorescence, stem cell growth factors (AID 1073); settings: Notch2 binding, higher = more signal
# [6] = molecular target: Pro-neuregulin-1, membrane-bound isoform (Homo sapiens) (UniProt Q02297); assay: NRG1 binders on small-molecule microarrays, primary screen, psychiatric disease protein project, biochemical, small-molecule microarray, fluorescence 635/667 (AID 1075); settings: NRG1 binding, 635 nm fluorescence, higher = more signal;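 also: score combines 667 nm spot fluorescence with signal to noise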
# [7] = tested on: Neuregulin-1 EGF-like domain; assay: binders of neuregulin-1 EGF-like domain, primary screen, biochemical, small-molecule microarray, 635 nm fluorescence (AID 1081); settings: small-molecule microarray binding, higher = more signal;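 also: binding of the protein to compounds printed on small-molecule microarray slides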
# [8] = FRG1 promoter luciferase signal modulators, primary screen, FRG1 inhibition for FSHD, cell-based, C2C12 myotubes, firefly/Renilla luciferase, luminescence (AID 1084); settings: higher = more signal, called active from +8 up or from −8 down
# [9] = binders of probe aFST on microarray, primary screen, stem cell growth factor project, biochemical, small-molecule microarray, fluorescence 635/667 (AID 1086); settings: higher = more signal;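 also: score merges 667 nm fluorescence with signal-to-noise of each printed compound spot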
# [10] = binders of probe aHhip on microarray, primary screen, stem cell growth factor project, biochemical, small-molecule microarray, fluorescence 635/667 (AID 1087); settings: higher = more signal;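 also: score merges spot fluorescence at 667nm with spot signal to noise ratio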
# [11] = tested on: PRMT1 (protein arginine N-methyltransferase 1); assay: PRMT1 binders on small-molecule microarrays, primary screen, biochemical, small-molecule microarray, 635 nm fluorescence (AID 1088); settings: small-molecule microarray binding, higher = more signal;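 also: binding of Prmt1 protein to compounds spotted on small-molecule microarray slides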
# [12] = yeast growth modulation, basal conditions, primary screen, YJM789 clinical isolate, OD600, 24 h (AID 1089);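 also: growth of clinical yeast isolate S. cerevisiae YJM 789 seeded 1000 cells per well; test concentration not given here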; settings: S. cerevisiae YJM789 growth, higher = more signal, called active from +8 up or from −8 down
# [13] = fission yeast growth modulation, primary screen, strain 972, OD600, 24 h, no modulator (AID 1090);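 also: basal condition with compound alone and no growth modifier present; test concentration not given here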; settings: S. pombe 972 growth, higher = more signal, called active from +8 up or from −8 down
# [14] = S. cerevisiae growth modulation with rapamycin, primary screen, strain BY4716, OD600, 96 h (AID 1091); settings: higher = more signal, called active from +8 up or from −8 down; also: test concentration not given here
# [15] = molecular target: Torsin-1A-interacting protein 2 (Homo sapiens) (UniProt Q8NFQ8); assay: LULL1 binders on small-molecule microarray, primary screen, cell lysate, human LULL1 lysate, 635/667 nm fluorescence (AID 1092); settings: hLULL1 lysate binding, 635 nm fluorescence, higher = more signal;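 also: probe is lysate of COS7 cells overexpressing human LULL1; score merges per-feature 667 nm fluorescence with signal-to-noise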
# [16] = E. coli growth modulation, two-sided OD650, primary screen, E. coli filamentation project, strain DRC41, 24 h (AID 1093); settings: OD650, 24 h, higher = more signal, called active from +8 up or from −8 down;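 also: MC1000 strain lacking acrAB efflux and sulA so SOS filamentation is blocked; test concentration not given here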
# [17] = small-molecule microarray binders of probe aLefty2, primary screen, biochemical, biotinylated probe, 635/667 nm fluorescence (AID 1094); settings: higher = more signal;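 also: score merges spot fluorescence near 667 nm with spot signal-to-noise ratio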
# [18] = tested on: Noggin (protein binding on small-molecule microarray); assay: Noggin binders on small-molecule microarray, primary screen, biochemical, 635/667 nm fluorescence (AID 1095); settings: 635 nm fluorescence, higher = more signal;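 also: score merges 667 nm feature fluorescence with signal to noise over triplicate slides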
# [19] = molecular target: Neurogenic locus notch homolog protein 3 (Homo sapiens) (UniProt Q9UM47); assay: NOTCH3 binders on small-molecule microarray, primary screen, biochemical, 635/667 nm fluorescence (AID 1096); settings: NOTCH3 binding, 635 nm fluorescence, higher = more signal
# [20] = small-molecule microarray binders of probe aEGFR, primary screen, biochemical, biotinylated probe, 635/667 nm fluorescence (AID 1097); settings: higher = more signal;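 also: probe is a biotinylated anti-EGFR antibody binding compounds printed on slides; score combines fluorescence near 667 nm and signal to noise of each spot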
# Sequence of Torsin-1A-interacting protein 2 (Homo sapiens) (Q8NFQ8 whole entry, looked up): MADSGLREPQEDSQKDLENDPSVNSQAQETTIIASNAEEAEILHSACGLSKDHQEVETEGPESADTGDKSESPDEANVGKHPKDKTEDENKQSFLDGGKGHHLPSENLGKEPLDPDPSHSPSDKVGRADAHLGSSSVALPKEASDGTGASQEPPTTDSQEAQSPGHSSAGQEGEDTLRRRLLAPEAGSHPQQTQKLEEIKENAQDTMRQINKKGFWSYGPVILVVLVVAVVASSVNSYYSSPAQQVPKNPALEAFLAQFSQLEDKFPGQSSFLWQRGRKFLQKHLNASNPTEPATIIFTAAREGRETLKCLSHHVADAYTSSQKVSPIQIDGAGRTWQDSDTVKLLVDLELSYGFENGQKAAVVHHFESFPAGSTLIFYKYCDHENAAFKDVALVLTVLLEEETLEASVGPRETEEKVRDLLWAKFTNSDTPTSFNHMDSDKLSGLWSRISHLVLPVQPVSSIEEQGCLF
# Sequence of Neurogenic locus notch homolog protein 3 (Homo sapiens) (Q9UM47 whole entry, looked up): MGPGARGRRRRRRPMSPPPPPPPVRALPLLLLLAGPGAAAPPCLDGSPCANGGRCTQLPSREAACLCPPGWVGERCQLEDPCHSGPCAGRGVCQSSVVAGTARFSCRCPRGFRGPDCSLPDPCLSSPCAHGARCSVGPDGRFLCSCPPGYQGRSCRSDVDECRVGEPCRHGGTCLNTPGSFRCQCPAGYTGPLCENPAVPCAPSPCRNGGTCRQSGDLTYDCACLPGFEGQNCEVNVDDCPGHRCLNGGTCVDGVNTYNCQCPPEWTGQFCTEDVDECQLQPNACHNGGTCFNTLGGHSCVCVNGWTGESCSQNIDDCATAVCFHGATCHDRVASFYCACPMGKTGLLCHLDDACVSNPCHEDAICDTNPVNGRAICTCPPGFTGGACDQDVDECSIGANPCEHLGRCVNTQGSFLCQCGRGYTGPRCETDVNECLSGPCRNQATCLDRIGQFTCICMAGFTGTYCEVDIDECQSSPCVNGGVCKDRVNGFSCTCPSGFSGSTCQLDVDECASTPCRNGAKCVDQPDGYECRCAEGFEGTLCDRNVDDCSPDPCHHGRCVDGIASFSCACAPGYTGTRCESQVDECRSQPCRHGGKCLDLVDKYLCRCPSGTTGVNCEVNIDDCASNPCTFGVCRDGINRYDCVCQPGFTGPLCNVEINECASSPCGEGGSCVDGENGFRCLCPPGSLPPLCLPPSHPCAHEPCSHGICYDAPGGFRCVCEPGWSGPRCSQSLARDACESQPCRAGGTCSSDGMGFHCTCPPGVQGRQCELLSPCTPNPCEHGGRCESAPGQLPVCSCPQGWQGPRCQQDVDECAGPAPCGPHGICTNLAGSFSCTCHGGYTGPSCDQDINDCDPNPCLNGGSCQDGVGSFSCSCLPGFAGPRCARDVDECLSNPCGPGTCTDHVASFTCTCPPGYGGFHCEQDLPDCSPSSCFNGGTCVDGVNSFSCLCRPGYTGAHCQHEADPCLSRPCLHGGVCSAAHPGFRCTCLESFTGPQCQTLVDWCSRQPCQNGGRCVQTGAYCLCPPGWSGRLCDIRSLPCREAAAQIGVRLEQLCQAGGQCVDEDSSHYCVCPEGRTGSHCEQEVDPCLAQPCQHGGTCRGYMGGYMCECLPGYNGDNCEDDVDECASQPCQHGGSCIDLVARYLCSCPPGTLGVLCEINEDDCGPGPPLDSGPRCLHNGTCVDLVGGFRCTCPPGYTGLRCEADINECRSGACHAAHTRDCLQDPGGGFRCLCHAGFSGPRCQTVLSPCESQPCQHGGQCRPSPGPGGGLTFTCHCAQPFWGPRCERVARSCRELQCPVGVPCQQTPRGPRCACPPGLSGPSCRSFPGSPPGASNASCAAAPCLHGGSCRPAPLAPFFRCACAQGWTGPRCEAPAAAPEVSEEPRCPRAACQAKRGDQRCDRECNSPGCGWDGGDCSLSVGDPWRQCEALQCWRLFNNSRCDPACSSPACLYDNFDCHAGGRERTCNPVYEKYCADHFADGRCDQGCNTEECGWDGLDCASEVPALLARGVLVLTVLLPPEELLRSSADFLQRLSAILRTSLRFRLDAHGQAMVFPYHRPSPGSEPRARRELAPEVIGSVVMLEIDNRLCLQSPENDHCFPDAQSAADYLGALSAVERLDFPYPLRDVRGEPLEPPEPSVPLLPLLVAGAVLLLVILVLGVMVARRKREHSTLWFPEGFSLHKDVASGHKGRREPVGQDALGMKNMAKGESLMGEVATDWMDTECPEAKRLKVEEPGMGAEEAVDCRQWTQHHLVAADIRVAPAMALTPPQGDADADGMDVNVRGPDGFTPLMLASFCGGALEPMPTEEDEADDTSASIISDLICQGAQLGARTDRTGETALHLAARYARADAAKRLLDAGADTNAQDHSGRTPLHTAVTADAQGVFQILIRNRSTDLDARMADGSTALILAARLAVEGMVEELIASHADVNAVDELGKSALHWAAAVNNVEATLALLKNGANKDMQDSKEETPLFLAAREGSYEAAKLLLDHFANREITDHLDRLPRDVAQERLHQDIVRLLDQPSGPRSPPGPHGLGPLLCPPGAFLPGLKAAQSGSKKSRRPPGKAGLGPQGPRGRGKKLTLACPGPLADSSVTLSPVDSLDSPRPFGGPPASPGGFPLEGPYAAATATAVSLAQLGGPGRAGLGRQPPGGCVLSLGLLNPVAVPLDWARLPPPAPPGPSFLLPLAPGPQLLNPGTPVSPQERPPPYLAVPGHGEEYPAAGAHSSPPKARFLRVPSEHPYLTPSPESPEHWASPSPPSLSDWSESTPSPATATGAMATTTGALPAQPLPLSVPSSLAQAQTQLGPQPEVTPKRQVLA
# Sequence of Pro-neuregulin-1, membrane-bound isoform (Homo sapiens) (Q02297 whole entry, looked up, the tested form may be a part, canonical isoform): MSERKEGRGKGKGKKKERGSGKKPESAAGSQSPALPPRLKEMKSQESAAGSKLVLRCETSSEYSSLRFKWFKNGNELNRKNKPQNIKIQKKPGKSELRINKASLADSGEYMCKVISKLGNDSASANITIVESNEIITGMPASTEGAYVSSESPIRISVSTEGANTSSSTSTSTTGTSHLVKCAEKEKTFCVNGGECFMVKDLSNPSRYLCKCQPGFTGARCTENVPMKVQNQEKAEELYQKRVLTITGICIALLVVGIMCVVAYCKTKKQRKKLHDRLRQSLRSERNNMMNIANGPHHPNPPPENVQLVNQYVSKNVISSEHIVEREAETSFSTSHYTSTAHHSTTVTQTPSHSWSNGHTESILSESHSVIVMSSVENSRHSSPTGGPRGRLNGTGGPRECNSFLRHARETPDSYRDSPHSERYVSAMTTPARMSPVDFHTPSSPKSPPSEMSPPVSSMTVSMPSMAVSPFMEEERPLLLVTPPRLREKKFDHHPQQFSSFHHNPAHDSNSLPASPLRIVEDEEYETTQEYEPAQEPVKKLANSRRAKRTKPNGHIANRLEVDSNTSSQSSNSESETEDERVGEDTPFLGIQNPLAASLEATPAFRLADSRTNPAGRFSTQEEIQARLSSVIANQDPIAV
SMILES,composite z-score [1],composite z-score [2],composite z-score [3],composite z-score [4],composite z-score [5],composite z-score [6],composite z-score [7],z-score [8],composite z-score [9],composite z-score [10],composite z-score [11],z-score [12],z-score [13],z-score [14],composite z-score [15],z-score [16],composite z-score [17],composite z-score [18],composite z-score [19],composite z-score [20]
Cc1ccc(S[C@]2(C(=O)NCCN3CCOCC3)CC(=O)N(Cc3cc(C(F)(F)F)cc(C(F)(F)F)c3)[C@@H]2c2ccc(CO)cc2)cc1,0.62,-0.439,-0.15,-1.35,-1.26,1.04,-0.382,-1.67 (inactive),-0.341,-0.0632,1.24,-1.03 (inactive),-3.43 (inactive),-2.07 (inactive),1.47,0.611 (inactive),-0.136,-0.984,-0.54,-0.252
C=C(COC)/C(=C/C[C@H](OC(C)=O)c1cccc(OCCO)c1)c1cc(C(=O)OC)ccc1OC,-0.269,0.952,-0.0986,0.318,-0.38,0.0557,0.691,-3.63 (inactive),0.276,-0.0296,0.905,-25.1 (active),-20.5 (active),-4.33 (inactive),0.574,1.57 (inactive),0.0056,1.29,0.694,-0.151
Cc1ccc(N2C(=O)c3ccccc3[C@](C)(C(=O)NCC(F)(F)F)[C@@H]2c2ccc(CO)cc2)nc1,1.36,-0.769,-0.128,-1.14,-1.22,1.64,0.0042,0.0677 (inactive),-0.413,-0.0423,-0.973,-0.625 (inactive),-0.972 (inactive),-0.286 (inactive),-0.916,1.1 (inactive),-0.0741,-1.81,-2.16,-0.352
CC(C)(C)OC(=O)CC[C@@]12N=C(c3ccc(OCCCO)cc3)O[C@@H]1c1ccccc1CN(Cc1ccccc1)C2=O,0.265,0.141,-0.0118,0.294,0.549,0.391,1.14,-4.73 (inactive),0.419,-0.069,1.56,1.44 (inactive),-3.05 (inactive),6.17 (inactive),2.49,1.36 (inactive),-0.0664,1.62,0.981,-0.103
CCN(CC)c1ccc(N2CC=CC34O[C@@H]5C=CCOC(=O)[C@@H]5[C@H]3C(=O)N(C(CO)C(C)C)[C@@H]4C2=O)cc1 (stereo not given in full),0.277,-0.866,-0.134,-0.241,-0.835,-0.367,-0.805,0.232 (inactive),-0.609,-0.134,-0.755,1.01 (inactive),-0.635 (inactive),1.07 (inactive),-0.952,1.59 (inactive),-0.138,-0.544,-1.02,-0.253
